Entries with a potency or affinity are not part of this list. Unmarked numbers belong to inactive results.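 How the source made its calls: active means fitted half-maximal dose no more than twice the top valid tested dose, for compounds that lower signal; inconclusive means fit invalid, or curve flat with activity between -70 and -30; inactive means potency past limit, curve flat within ±30, or signal increasing.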

Sequence of NAD-dependent protein deacylase sirtuin-5, mitochondrial (Homo sapiens) (Q9NXA8 whole entry, looked up): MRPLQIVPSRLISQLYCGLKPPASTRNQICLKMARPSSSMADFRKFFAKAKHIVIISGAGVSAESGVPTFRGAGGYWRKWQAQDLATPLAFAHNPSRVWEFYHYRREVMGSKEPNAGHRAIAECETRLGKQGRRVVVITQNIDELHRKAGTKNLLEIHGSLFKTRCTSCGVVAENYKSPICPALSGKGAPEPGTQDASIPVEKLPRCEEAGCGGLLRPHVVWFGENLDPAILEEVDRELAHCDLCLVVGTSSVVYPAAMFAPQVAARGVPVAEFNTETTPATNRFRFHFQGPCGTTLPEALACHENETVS

The assay has as its target NAD-dependent protein deacylase sirtuin-5, mitochondrial (Homo sapiens) (UniProt Q9NXA8). Nature of the assay: SIRT5 deacylase inhibitors, dose response, biochemical, fluorescence imaging, cherry-pick, set 6 (AID 720597).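 Further: lower AMC signal can also come from blocking the trypsin step; 0% = median of neutral control wells and -100% = median of positive control wells.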 The settings on record: Purified SirT5, succinyl-peptide-AMC/trypsin fluorescence; series mostly up to 15 µM; activity change, negative = inhibition: at the top concentration.
Consider `Cc1ccc(S(=O)(=O)Nc2ccc3c(c2)C(=O)N([C@H](C)CO)C[C@H](C)[C@H](CN(C)Cc2ccc(C(F)(F)F)cc2)OCCCC[C@H](C)O3)cc1`, for which the “activity change, negative = inhibition” value was -13.6%. With `CO[C@@H]1CN(C)C(=O)c2ccc(NC(=O)Nc3ccccc3)cc2OC[C@@H](C)N(C(C)=O)C[C@H]1C`, the “activity change, negative = inhibition” value is -32.1%. In the case of `Cc1ccc(S(=O)(=O)N(C)C[C@@H]2OCCCC[C@H](C)Oc3ccc(NS(=O)(=O)c4ccc(Cl)cc4)cc3C(=O)N([C@@H](C)CO)C[C@@H]2C)cc1` it was -15.5%; in that of `CCCC#Cc1cnc2c(c1)C(=O)N([C@@H](C)CO)C[C@@H](C)[C@H](CN(C)S(=O)(=O)c1cccc(OC)c1)O2`, 11.7%; in that of `C[C@H](CO)N1C[C@H](C)[C@H](CN(C)S(=O)(=O)c2cccc(F)c2)Oc2ncc(C#CC3CCCCC3)cc2C1=O`, 9.27%. In the case of `C[C@@H]1CCCCO[C@H](CN(C)C(=O)Cc2ccccc2)[C@@H](C)CN([C@H](C)CO)C(=O)c2cc(NS(=O)(=O)c3cn(C)cn3)ccc2O1` it was -24.7%; in that of `C[C@@H]1CCCCO[C@@H](CN(C)CC2CCCCC2)[C@H](C)CN([C@H](C)CO)C(=O)c2cc(NC(=O)CCCCCC(=O)Nc3ccccc3N)ccc2O1`, -23.9% [at 16 µM]. For `O=C(CCN1CCCCC1)N[C@H]1CC[C@H](CC(=O)N2CCC(Cc3ccccc3)CC2)O[C@H]1CO`, the “activity change, negative = inhibition” value is -26%. Take `C[C@H](CO)N1C[C@H](C)[C@H](CN(C)Cc2ccc(-c3ccccc3)cc2)Oc2cc(C#CC(C)(C)O)ccc2S1(=O)=O`: the “activity change, negative = inhibition” value was -17.6%.

For `C[C@@H]1CN([C@H](C)CO)C(=O)c2cc(NC(=O)CCC(F)(F)F)ccc2O[C@H]1CN(C)Cc1ccc(Oc2ccccc2)cc1`, the “activity change, negative = inhibition” value is 5.72%.

Take `CCCC#Cc1ccc([C@@H]2[C@@H](CO)N3CCCCN(S(=O)(=O)Cc4ccccc4)C[C@H]23)cc1`: the “activity change, negative = inhibition” value is 35.3%. As for `O=C(C[C@H]1CC[C@@H](NS(=O)(=O)c2ccccc2)[C@@H](CO)O1)NCc1ccncn1`, the “activity change, negative = inhibition” value was 27.1%. In the case of `CCN1[C@H](C(=O)NCc2ccccc2)[C@@H](CO)[C@@H]2Cn3c(ccc(-c4ccncc4)c3=O)[C@@H]21` it was -21.2%; in that of `COc1cccc(S(=O)(=O)N(C)C[C@H]2Oc3cc(C4=CCCC4)ccc3S(=O)(=O)N([C@@H](C)CO)C[C@@H]2C)c1`, 10.5%; in that of `O=C(C[C@@H]1C[C@H]2c3cc(NC(=O)Nc4ccc(C(F)(F)F)cc4)ccc3O[C@H]2[C@H](CO)O1)NCc1ccc2c(c1)OCO2`, -16.5%. To `C[C@H](CO)N1C[C@H](C)[C@H](CN(C)S(=O)(=O)c2ccc(F)cc2)Oc2cc(C#Cc3ccc(F)cc3)ccc2S1(=O)=O` belongs 38.2%; to `C[C@H](CO)N1C[C@H](C)[C@H](CN(C)C(=O)c2ccc3c(c2)OCO3)Oc2cc(/C=C/c3ccccc3)ccc2S1(=O)=O`, -4.94%. To `CCCNC(=O)N1C[C@@H](O)COC[C@@H]2O[C@H](CC(=O)N3CCC(Cc4ccccc4)CC3)CC[C@H]21` belongs -18.4%; to `O=C(C1CCOCC1)N1CC2(C1)[C@@H](c1ccccc1)[C@@H](CO)N2CCC(F)(F)F`, -9.4%.

As for `Cc1ccc(S(=O)(=O)N(C)C[C@H]2OCCCC[C@H](C)Oc3ccc(NS(=O)(=O)c4ccc(F)cc4)cc3C(=O)N([C@H](C)CO)C[C@H]2C)cc1`, the “activity change, negative = inhibition” value was -18.5%. For `CC(C)c1cn(CC[C@H]2CC[C@H](NS(=O)(=O)c3ccc(F)cc3)[C@@H](CO)O2)nn1`, the “activity change, negative = inhibition” value was 10.1%.

With `C[C@H](O)C#Cc1ccc2c(c1)O[C@@H](CN(C)Cc1ccc(-c3ccccc3)cc1)[C@@H](C)CN([C@H](C)CO)S2(=O)=O`, the “activity change, negative = inhibition” value is 10.3%. In the case of `C[C@@H]1CN([C@H](C)CO)C(=O)CCCn2cc(nn2)CO[C@H]1CN(C)S(=O)(=O)c1ccc(F)cc1`, the “activity change, negative = inhibition” value was -5.68%. For the compound `Cc1cccc(-c2ccc([C@H]3[C@H]4CN(S(=O)(=O)c5cccc(F)c5)CC(=O)N4[C@H]3CO)cc2)c1`, the “activity change, negative = inhibition” value was 11.7%.

`COc1ccc(S(=O)(=O)Nc2ccc3c(c2)C(=O)N([C@@H](C)CO)C[C@@H](C)[C@@H](CN(C)S(=O)(=O)c2ccccc2)OCCCC[C@@H](C)O3)cc1`: the “activity change, negative = inhibition” value is 12.3%. As to `COc1ccc(NC(=O)N(C)C[C@H]2Oc3ccc(NS(=O)(=O)c4ccc(OC)cc4)cc3CC(=O)N([C@H](C)CO)C[C@H]2C)cc1`, the “activity change, negative = inhibition” value is 19.2% [at 16 µM]. Consider `CC1c2nc3ccccc3n2C(CC(=O)NCc2ccc(Cl)cc2)C(=O)N1Cc1ccccc1` (stereo not drawn), for which the “activity change, negative = inhibition” value is 14.9% [at 16 µM]. In the case of `CN(C)C(=O)c1cccc(-c2ccc([C@@H]3[C@H](CO)N4C(=O)CN(C(=O)C5CC5)C[C@@H]34)cc2)c1` it was 7.57%.

The values above are taken from PubChem BioAssay AID720597 (Broad Institute, 2013).
